The supplement of paper PMC11732987, “Enantioselective OTUD7B fragment discovery through chemoproteomics screening and high-throughput optimisation” (Communications Chemistry, 2025)

Tests used:
Test in all cases: log2 ratio of Biotin-Ahx-Ub-VS probe labelling (fragment/DMSO); higher = less target engagement (more negative = stronger competition), active = hit call of the paper (q ≤ 0.05, log2 ratio ≤ -1)
Settings in all cases: compound concentration: 200 uM; treatment time: 3 h
USP34 = USP34 (UniProt Q70CQ2)
Sequence of USP34 (Q70CQ2 whole entry, the tested form may be a part): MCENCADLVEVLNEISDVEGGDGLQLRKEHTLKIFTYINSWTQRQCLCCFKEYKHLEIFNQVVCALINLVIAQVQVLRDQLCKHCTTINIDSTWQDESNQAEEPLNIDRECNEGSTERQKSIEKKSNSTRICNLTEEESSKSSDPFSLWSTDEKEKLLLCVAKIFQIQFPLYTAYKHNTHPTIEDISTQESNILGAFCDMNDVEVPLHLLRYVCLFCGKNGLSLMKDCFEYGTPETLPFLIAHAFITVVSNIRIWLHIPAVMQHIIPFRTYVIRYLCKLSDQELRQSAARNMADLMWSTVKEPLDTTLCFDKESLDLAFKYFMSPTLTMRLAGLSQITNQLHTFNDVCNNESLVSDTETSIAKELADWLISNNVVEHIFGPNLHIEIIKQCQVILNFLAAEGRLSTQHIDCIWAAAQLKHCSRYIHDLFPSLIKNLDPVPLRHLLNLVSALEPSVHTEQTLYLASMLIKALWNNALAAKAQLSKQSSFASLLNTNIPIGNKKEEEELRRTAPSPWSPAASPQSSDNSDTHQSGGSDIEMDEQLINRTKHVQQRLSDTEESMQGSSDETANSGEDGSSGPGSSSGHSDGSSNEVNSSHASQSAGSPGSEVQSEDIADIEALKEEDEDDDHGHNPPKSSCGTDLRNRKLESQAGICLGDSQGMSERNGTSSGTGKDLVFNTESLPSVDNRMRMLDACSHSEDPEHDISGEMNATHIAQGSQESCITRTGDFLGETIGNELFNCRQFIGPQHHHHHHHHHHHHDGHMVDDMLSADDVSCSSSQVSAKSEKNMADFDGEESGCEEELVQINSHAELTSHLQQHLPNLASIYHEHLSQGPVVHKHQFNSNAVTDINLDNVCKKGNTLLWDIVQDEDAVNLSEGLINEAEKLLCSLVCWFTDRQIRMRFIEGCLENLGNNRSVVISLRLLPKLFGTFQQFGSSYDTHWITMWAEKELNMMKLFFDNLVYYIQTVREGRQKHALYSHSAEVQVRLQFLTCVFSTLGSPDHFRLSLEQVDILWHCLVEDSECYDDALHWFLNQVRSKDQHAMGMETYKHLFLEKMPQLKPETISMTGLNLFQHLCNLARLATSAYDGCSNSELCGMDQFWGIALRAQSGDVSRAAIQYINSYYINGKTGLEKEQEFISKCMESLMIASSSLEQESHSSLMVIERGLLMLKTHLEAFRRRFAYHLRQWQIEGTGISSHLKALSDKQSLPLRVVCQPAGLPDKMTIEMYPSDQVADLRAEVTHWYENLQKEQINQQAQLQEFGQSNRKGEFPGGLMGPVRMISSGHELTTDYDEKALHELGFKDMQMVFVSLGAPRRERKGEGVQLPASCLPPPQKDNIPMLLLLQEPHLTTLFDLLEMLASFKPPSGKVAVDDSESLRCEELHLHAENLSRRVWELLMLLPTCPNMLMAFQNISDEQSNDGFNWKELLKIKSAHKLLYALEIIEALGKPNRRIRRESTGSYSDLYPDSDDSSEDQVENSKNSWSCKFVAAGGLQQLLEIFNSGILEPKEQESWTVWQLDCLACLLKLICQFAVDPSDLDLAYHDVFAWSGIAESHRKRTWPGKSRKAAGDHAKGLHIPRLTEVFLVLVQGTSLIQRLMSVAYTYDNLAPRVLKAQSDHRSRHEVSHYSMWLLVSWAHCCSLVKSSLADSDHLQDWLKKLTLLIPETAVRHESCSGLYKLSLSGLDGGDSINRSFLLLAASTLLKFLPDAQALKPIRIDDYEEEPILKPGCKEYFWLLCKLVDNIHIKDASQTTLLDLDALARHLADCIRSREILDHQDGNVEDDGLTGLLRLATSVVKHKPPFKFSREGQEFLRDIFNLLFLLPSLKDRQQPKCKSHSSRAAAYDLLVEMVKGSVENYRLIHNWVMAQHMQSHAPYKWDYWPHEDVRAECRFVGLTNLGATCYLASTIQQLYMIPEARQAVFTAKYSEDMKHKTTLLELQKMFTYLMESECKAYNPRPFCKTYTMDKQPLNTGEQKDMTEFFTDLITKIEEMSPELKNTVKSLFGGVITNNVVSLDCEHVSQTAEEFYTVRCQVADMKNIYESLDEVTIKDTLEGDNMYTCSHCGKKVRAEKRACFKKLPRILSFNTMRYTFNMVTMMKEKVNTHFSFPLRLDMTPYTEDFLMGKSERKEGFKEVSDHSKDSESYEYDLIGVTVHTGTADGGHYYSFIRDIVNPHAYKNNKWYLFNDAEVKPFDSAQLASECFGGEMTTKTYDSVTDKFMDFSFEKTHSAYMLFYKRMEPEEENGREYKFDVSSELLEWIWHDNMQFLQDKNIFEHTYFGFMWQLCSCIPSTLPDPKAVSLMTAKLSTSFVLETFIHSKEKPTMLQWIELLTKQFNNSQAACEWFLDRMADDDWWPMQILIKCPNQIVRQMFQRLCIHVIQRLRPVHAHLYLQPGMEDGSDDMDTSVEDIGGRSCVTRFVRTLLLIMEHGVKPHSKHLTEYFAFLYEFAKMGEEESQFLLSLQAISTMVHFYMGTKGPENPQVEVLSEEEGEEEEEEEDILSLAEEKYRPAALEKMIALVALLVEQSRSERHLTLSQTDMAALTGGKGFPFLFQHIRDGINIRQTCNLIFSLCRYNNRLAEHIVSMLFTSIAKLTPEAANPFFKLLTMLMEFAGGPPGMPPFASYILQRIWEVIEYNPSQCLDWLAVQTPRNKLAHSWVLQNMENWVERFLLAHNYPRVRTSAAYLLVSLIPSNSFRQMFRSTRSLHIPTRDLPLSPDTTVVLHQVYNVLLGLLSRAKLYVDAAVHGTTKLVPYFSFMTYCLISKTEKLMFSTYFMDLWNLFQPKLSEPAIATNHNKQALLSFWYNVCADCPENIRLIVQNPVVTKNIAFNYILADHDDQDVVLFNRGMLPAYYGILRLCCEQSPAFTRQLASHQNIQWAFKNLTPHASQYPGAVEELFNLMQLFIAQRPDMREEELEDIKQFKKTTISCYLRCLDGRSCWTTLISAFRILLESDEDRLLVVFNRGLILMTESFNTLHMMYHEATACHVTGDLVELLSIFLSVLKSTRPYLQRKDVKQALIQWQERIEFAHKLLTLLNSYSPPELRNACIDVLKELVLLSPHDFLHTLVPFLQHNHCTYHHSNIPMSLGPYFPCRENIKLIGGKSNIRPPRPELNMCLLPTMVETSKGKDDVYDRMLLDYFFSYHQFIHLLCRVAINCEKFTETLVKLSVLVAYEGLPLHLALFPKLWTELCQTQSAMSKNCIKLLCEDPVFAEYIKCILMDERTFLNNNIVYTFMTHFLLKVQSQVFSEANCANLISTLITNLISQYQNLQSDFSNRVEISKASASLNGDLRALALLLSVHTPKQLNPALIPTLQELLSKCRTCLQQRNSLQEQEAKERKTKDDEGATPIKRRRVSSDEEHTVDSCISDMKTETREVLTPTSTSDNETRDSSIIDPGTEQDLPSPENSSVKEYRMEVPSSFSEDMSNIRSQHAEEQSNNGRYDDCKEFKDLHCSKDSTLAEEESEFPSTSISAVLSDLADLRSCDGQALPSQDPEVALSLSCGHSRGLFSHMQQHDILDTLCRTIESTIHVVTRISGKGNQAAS
Method in brief: (§1)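 HEK293T lysate (495 µg per sample, in Tris/CHAPS/IGEPAL buffer with protease inhibitors) was treated in triplicate with fragment at 200 µM or with DMSO for 3 h. It was then treated with Biotin-Ahx-Ub-VS (0.5 µM final) for 1 h. Labelled DUBs were NeutrAvidin-enriched, digested with LysC and trypsin, and run by diaPASEF LC-MS/MS. Spectronaut label-free quantities were global-median-normalised. Values are average log2 ratios fragment/DMSO by unpaired t-test, using proteins with ≥2 unique peptides.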

USP36 = molecular target: T1, USP36 (UniProt Q9P275)
T1 sequence (whole entry): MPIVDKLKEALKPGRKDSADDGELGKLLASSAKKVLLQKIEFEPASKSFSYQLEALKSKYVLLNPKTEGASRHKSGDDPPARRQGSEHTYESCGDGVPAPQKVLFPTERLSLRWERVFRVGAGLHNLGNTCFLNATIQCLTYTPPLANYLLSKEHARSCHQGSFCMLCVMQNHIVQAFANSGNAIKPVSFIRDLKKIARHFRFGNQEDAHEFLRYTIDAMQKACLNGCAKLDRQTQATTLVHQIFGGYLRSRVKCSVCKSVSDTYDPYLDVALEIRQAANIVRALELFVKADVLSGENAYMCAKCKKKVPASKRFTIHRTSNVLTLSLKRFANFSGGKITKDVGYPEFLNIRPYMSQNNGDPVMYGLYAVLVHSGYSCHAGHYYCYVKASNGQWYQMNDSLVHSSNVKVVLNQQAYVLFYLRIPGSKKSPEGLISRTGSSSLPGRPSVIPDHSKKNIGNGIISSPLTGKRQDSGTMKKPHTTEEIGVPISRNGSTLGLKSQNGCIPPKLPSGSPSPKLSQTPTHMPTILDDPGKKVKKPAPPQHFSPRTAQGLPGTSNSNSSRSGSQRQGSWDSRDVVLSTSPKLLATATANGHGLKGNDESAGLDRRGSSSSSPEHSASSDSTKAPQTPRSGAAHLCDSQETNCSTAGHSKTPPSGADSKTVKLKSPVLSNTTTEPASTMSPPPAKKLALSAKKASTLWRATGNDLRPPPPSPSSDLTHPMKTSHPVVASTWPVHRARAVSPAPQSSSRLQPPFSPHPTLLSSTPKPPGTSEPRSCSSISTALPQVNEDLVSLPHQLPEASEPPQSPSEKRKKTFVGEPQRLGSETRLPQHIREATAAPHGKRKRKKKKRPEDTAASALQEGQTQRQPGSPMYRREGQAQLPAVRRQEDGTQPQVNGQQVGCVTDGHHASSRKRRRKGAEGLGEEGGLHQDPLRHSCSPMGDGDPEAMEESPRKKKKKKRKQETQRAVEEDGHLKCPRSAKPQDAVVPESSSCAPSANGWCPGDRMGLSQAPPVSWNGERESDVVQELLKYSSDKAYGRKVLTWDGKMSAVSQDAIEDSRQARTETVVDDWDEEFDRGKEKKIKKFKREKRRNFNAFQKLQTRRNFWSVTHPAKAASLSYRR
Method in brief: as §1

USP38 = molecular target: T2, USP38 (UniProt Q8NB14)
T2 sequence (whole entry): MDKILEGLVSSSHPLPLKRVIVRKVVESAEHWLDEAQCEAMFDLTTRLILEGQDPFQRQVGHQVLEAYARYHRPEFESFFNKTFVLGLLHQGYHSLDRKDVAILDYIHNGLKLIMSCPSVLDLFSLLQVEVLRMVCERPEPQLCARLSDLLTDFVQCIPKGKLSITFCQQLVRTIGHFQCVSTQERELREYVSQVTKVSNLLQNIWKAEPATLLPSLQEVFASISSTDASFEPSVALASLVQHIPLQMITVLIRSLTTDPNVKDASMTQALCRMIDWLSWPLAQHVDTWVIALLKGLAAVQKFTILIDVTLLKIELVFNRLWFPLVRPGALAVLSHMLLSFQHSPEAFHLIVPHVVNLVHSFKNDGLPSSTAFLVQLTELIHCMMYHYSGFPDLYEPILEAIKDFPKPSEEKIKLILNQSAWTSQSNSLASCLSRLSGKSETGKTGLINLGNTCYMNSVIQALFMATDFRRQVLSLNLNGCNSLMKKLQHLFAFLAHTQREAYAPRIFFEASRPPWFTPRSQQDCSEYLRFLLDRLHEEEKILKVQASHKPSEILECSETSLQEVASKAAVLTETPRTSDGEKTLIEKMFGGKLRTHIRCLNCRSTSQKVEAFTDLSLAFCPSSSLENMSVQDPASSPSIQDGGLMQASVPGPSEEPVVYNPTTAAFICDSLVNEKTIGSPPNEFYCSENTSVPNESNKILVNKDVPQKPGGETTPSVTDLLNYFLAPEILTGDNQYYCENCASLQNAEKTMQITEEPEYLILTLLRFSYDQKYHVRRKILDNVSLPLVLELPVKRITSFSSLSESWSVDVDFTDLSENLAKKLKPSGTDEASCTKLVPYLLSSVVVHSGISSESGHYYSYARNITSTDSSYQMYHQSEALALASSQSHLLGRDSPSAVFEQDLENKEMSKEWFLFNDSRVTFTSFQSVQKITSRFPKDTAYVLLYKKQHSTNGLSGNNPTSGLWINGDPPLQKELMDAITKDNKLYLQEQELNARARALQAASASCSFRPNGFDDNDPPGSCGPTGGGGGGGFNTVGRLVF
Method in brief: as §1

USP39 = molecular target: T3, USP39 (UniProt Q53GS9)
T3 sequence (whole entry): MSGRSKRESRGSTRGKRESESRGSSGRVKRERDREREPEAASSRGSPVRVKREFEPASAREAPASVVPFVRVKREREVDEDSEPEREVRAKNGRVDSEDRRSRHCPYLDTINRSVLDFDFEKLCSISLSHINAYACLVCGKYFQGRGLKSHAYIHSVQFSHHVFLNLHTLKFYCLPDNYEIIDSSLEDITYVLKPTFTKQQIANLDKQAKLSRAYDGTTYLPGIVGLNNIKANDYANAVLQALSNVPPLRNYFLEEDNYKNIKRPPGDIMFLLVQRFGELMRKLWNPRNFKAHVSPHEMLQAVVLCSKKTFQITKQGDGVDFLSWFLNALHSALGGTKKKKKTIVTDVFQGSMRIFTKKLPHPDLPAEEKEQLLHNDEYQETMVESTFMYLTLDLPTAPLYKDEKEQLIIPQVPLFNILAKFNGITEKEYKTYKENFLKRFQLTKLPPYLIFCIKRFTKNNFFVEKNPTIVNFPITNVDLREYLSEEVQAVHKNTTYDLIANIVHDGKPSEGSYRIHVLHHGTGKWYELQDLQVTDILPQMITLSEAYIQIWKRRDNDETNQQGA
Method in brief: as §1

USP4 = molecular target: T4, USP4 (UniProt Q13107)
T4 sequence (whole entry): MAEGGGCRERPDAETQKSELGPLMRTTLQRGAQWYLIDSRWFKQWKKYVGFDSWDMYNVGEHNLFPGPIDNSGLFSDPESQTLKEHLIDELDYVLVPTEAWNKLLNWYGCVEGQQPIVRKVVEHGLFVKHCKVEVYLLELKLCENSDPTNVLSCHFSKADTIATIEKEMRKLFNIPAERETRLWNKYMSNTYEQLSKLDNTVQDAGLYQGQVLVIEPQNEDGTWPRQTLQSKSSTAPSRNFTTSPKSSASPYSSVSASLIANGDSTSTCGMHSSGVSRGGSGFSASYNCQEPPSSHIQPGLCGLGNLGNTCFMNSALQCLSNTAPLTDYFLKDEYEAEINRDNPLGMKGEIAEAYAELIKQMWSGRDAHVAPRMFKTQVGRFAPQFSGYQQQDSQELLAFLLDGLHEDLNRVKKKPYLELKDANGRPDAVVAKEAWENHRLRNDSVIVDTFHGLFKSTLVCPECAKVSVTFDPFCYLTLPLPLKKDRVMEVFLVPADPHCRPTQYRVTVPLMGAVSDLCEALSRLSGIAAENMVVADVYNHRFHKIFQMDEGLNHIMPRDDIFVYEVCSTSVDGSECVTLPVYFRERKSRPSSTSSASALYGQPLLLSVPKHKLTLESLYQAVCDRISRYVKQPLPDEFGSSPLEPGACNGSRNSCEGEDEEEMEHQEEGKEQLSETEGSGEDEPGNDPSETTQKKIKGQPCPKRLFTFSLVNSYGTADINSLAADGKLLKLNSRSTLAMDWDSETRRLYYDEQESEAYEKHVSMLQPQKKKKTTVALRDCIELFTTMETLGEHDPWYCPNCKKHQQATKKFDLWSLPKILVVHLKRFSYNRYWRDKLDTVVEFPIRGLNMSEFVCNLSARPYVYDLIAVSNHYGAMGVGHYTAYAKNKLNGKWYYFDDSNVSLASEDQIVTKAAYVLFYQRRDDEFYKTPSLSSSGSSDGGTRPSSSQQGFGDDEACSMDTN
Method in brief: as §1

Measured: log2 ratio of Biotin-Ahx-Ub-VS probe labelling

Cc1cc(Cl)ccc1NC(=O)CCl
inactive: USP34 -0.254 | USP36 -0.182 | USP38 -0.0702 | USP39 0.072 | USP4 -0.0162
